Reference: PubChem BioAssay AID1626 (SRMLSC, 2009)
Out of some 220,000 compounds screened, about 2,000 (0.91%) were called active. Inconclusive results (about 2%) are left out. Only a sample is shown. Entries with a potency or affinity are not part of this list. A number with no mark means an inactive call. Rule as the data show it: inconclusive = inhibition above about 80% without an active follow-up result; inactive = below that; test concentration not stated here.

Test: M. tuberculosis H37Rv growth inhibitors, H37Rv strain (AID 1626);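 also: bacteria incubated seven days before Alamar blue readout; 0% = bacteria only wells and 100% = bacteria with antibiotic wells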
Conditions: hits give high values, concentration not given here

| Compound | inhibition [%] |
| --- | --- |
| O=C1[C@@H]2[C@@H]3C[C@@H]([C@H]4ON=C(c5ccc(OCc6ccccc6)cc5)[C@@H]34)[C@@H]2C(=O)N1c1ccc2c(c1)OCO2 | 0.02 |
| O=C(Nc1ccc(-c2cnco2)cc1)c1ccccc1 | 3.05 |
| O=C(Nc1ccc(-c2cnco2)cc1)c1ccc(Cl)cc1 | -6.64 |
| Cc1cc(C(C)(C)C)ccc1OCCn1ccnc1 | -6.1 |
| O=C(Cc1ccccc1)N/N=C/c1ccccc1Cl | 7.74 |
| CCOC(=O)c1cccc(NC(=O)CCc2nc(-c3ccccc3F)no2)c1 | 66.8 |
| Cc1cccc(-c2noc(CCCC(=O)Nc3ccc(C(N)=O)cc3)n2)c1 | 0.64 |
| Cc1cccc(-c2noc(CCC(=O)Nc3ccccc3)n2)c1 | 1.97 |
| COc1ccc(-c2noc(CCCC(=O)Nc3ccc(C(N)=O)cc3)n2)cc1 | -9.14 |
| Cc1ccc(-c2noc(CCC(=O)Nc3ccccc3C)n2)cc1 | 13.8 |
| CC(C)CNC(=O)CCc1nc(-c2ccccc2)no1 | -9.52 |
| O=C(O)CCc1nc(-c2ccc(Cl)cc2)no1 | -0.01 |
| Cc1cccc(-c2noc(CCC(=O)Nc3ccc(C(N)=O)cc3)n2)c1 | 0.33 |
| O=C(CCc1ccccc1)NCCc1nc2ccccc2[nH]1 | -3.29 |
| CCN(c1ccccc1)S(=O)(=O)c1ccc(Cl)c(NC(=O)CN2C(=O)NC3(CCCC3)C2=O)c1 | -9.72 |
| CCC(C)(C(=O)NC1CCCC1)N(C)C(=O)c1ccccn1 (configuration not stated) | -3.46 |
| COc1ccc2c(CC(=O)OCC(=O)c3ccccc3OC)coc2c1 | 3.25 |
| O=C(CN1CCCCCCC1)Nc1ccc(Cl)cc1Cl | -1.9 |
| CC1=NN(c2ccccc2)C(=O)/C1=C\c1sccc1C | -4.07 |
| COC(=O)c1ccc(/C=N/OCC(=O)NCc2ccc(F)cc2)cc1 | 6.23 |
| CC(C)CC1NC2(C(=O)N(C)c3ccccc32)C2C(=O)N(C(C)C)C(=O)C12 (configuration not stated) | 0.86 |
| N#Cc1c(-c2ccccc2)nc2n(-c3ccccc3)nc(C(=O)Nc3ccccc3)n2c1=O | 8.32 |

| Compound | inhibition [%] |
| --- | --- |
| N#Cc1ccccc1CSc1nnc(Cc2ccccc2)o1 | 0.34 |
| CC(C)=Cc1c(O)nc2ccccn2c1=O | -3.05 |
| Cc1c(NC(=O)CSCc2ccc(Br)cc2)c(=O)n(-c2ccccc2)n1C | -6.02 |
| COc1ccccc1-c1noc(CCC(=O)Nc2ccccc2Cl)n1 | -5.64 |
| Cc1ccc(-c2noc(CCC(=O)Nc3ccc(C)cn3)n2)cc1 | 25.6 |
| CCc1ccccc1NC(=O)CCc1nc(-c2ccc(C)cc2)no1 | -5.75 |
| NC(=O)c1ccc(NC(=O)CCCc2nc(-c3ccccc3Cl)no2)cc1 | -1.91 |
| O=C(/C=C/c1ccco1)N(Cc1cccc(Br)c1)C1CCS(=O)(=O)C1 (configuration not stated) | -13.6 |
| Cc1ccc(NC(=O)c2ccc(N3CCOCC3)c([N+](=O)[O-])c2)cc1S(=O)(=O)N1CCOCC1 | 5.87 |
| COc1cc(CNCC(C)C)cc(Br)c1OCC(=O)Nc1ccccc1 | 0.75 |
| CCN(CC)CCNCc1cc(Cl)c(OCC(=O)Nc2ccccc2)c(OC)c1 | 7.36 |
| O=C(Cn1c2[n+](c3ccccc31)CC(O)CS2)c1ccccc1 (configuration not stated) | -6.67 |
| CCC(=O)N1CCN(c2ccc(OC)cc2[N+](=O)[O-])CC1 | -1.32 |
| NS(=O)(=O)c1ccc(-c2ccc(C=NC3CCS(=O)(=O)C3)o2)cc1 (configuration not stated) | -11.7 |
| NS(=O)(=O)c1ccc(-c2ccc(/C=C3\SC(=S)N(C4CCS(=O)(=O)C4)C3=O)o2)cc1 (configuration not stated) | -2.38 |
| CC(C)Cn1c(N)c(C(=O)COC(=O)c2ccc(F)cc2)c(=O)n(C)c1=O | 6.86 |
| CN(C)c1nc(N)nc(CSc2nnnn2-c2ccc(F)cc2)n1 | -2.97 |
| CCCOc1ccc(OC(=O)c2ccc(Br)o2)cc1 | 3.47 |
| CC(=O)c1ccc(OC(=O)c2ccc(Br)o2)cc1 | -1.59 |
| CCC(=O)NCCc1nc2ccccc2n1Cc1ccccc1 | -11.3 |
| CCC(=O)NCCc1nc2ccccc2n1Cc1ccc(C)cc1 | -3.53 |
| CCC(=O)Nc1nc2ccccc2n1CCN(C)C | 0.79 |

| Compound | inhibition [%] |
| --- | --- |
| CCC(=O)Nc1nc2ccccc2n1CCN(CC)CC | -1.49 |
| CC(=O)NCCc1nc2ccccc2n1Cc1ccc(Cl)cc1 | -2.45 |
| CCC(=O)Nc1nonc1-c1nc2ccccc2n1Cc1ccccc1 | 22.2 |
| NCCNC(=O)Cc1cccc(NC(=O)Cc2ccc(Nc3ncnc4c3ncn4[C@@H]3O[C@H](CO)[C@@H](O)[C@H]3O)cc2)c1 | 10.9 |
| COc1ccc(C(=O)c2ccc3oc(-c4ccc(OC)cc4)c(C#CCCO)c3c2)cc1 | 6.95 |
| Cc1ccccc1NC(=O)c1ccc(F)c(S(=O)(=O)N2CCCCC2)c1 | -2.34 |
| CCn1cc(Br)c(C(=O)Nc2ccc(F)c(Cl)c2)n1 | -11.6 |
| CCOCCCNC(=O)c1ccc(NC(C)=O)cc1 | -8.03 |
| CC(=O)C1=C(O)C(=O)N(C)C1c1ccccc1F (configuration not stated) | 0.41 |
| CN(C[C@H](Cc1ccccc1)N(C[C@H](CC1CCCCC1)N(CCc1ccccc1)N=O)N=O)N=O | -1.37 |
| CC(C)Sc1ncc(S(=O)(=O)c2ccccc2)c(=O)[nH]1 | -2.21 |
| CCCCn1c(O)c(C(C)=Nc2ccc3c(c2)CCC3)c(=O)[nH]c1=O | 7.92 |
| CCCCn1c(O)c(C(CC)=Nc2ccc3c(c2)CCC3)c(=O)[nH]c1=O | 74.9 |
| C=CCn1c(O)c(C(C)=Nc2ccc(NC(C)=O)cc2)c(=O)[nH]c1=O | -0.17 |
| CCCCn1c(O)c(C(CC)=Nc2ccc(C(=O)O)cc2)c(=O)[nH]c1=O | -1.19 |
| C=CCn1c(O)c(C(C)=Nc2ccc(C(=O)O)cc2)c(=O)[nH]c1=O | -11.5 |
| CCCCn1c(O)c(C(CC)=Nc2ccc(OC)cc2OC)c(=O)[nH]c1=O | -1.05 |
| CCCCn1c(O)c(C(C)=Nc2ccc(C(=O)O)cc2)c(=O)[nH]c1=O | -16.2 |
| C=CCn1c(O)c(C(C)=Nc2ccc3c(c2)CCC3)c(=O)[nH]c1=O | 54.5 |
| O=C(O)CC(CNS(=O)(=O)c1cccc2nsnc12)c1ccccc1 (configuration not stated) | 2.51 |
| O=C1CC(c2nc3ccccc3[nH]2)CN1c1cccc(C(F)(F)F)c1 (configuration not stated) | 2.87 |
| CN1CCN(C(=S)c2ccc(-c3cccc(Cl)c3Cl)o2)CC1 | 2.93 |

| Compound | inhibition [%] |
| --- | --- |
| Nc1c(Cl)ncnc1N/N=C/c1cccnc1 | 3.93 |
| Cn1c(N2CCOCC2)cc(=O)n(C)c1=O | -3.19 |
| COc1ccc(CCNC(=O)CSCc2ccc([N+](=O)[O-])cc2)cc1OC | -5.73 |
| CCN(CC)c1ccc(C(=O)OCC(=O)Nc2ccc3[nH]c(=O)[nH]c3c2)cc1 | 6.23 |
| O=C(Nc1ccc(Br)cc1)C1CCCN(S(=O)(=O)c2cccnc2)C1 (configuration not stated) | -3.26 |
| C=CCn1c(CNC(=O)c2ccco2)nnc1SCC(=O)Nc1cccc(F)c1 | 2.84 |
| CCn1c(SCc2nc3ccccc3c(=O)[nH]2)nc2ccccc21 | 11.6 |
| COc1ccc2nc(N3CCC(O)CC3)c(C#N)cc2c1 | 1.43 |
| COc1ccc2cc(C#N)c(N3CCN(C(=O)c4ccccc4C)CC3)nc2c1 | 7.93 |
| CC(C)CCNC(=O)CCn1c(=S)oc2ccccc21 | -7.67 |
| CC(=O)c1ccc(NC(=O)C(C)N2CCN(C/C=C/c3ccccc3)CC2)cc1 (configuration not stated) | 53.1 |
| Fc1ccc(CSc2nnc(-c3cccnc3)n2Cc2ccco2)cc1 | -3.79 |
| CCCc1nc2c(sc3nc4c(cc32)COC(C)(C)C4)c(=O)n1Cc1ccco1 | -1.51 |
| CCCCOC(=O)Nc1sc2c(c1C(=O)OC)CCC2 | -0.74 |
| S=c1[nH]nc(CSCc2ccccc2Cl)n1C1CCCCC1 | 4.24 |
| C#CCOCCOCCOCCNc1nc(N2CCOCC2)nc(N2CCN(C(=O)[C@H](Cc3cc4ccccc4[nH]3)n3cc([C@@H](N)CC(C)C)nn3)CC2)n1 | -3.36 |
| C#CCOCCOCCOCCNc1nc(N2CCN(C(=O)[C@H](Cc3cc4ccccc4[nH]3)n3cc(C(N)CC(C)C)nn3)CC2)nc(N2CCN(C(=O)[C@H](CCC(=O)O)n3cc(C(N)[C@H](C)CC)nn3)CC2)n1 (some centres not stated) | -7.16 |
| C#CCOCCOCCOCCNc1nc(N2CCN(C(=O)[C@H]([C@@H](C)CC)n3cc([C@@H](N)CC(C)C)nn3)CC2)nc(N2CCN(C(=O)[C@H](Cc3cc4ccccc4[nH]3)n3cc([C@@H](N)CC(C)C)nn3)CC2)n1 | 33.5 |
| C#CCOCCOCCOCCNc1nc(N2CCN(C(=O)[C@H](CCCCN)n3cc([C@@H](N)CC(C)C)nn3)CC2)nc(N2CCN(C(=O)[C@H](Cc3cc4ccccc4[nH]3)n3cc([C@@H](N)Cc4ccc(O)cc4)nn3)CC2)n1 | 59 |
| C#CCOCCOCCOCCNc1nc(N2CCN(C(=O)[C@H]([C@@H](C)CC)n3cc([C@@H](N)CC(C)C)nn3)CC2)nc(N2CCN(C(=O)[C@H](Cc3cc4ccccc4[nH]3)n3cc([C@@H](N)C(C)CC)nn3)CC2)n1 (some centres not stated) | 45.6 |
| C#CCOCCOCCOCCNc1nc(N2CCOCC2)nc(N2CCN(C(=O)[C@H](Cc3cc4ccccc4[nH]3)n3cc([C@@H](N)Cc4ccc(O)cc4)nn3)CC2)n1 | 52 |
